Hits are enriched below; roughly 1.8% of the tested compounds scored in any of these assays.
PDI inh – inhibitors of human PDI, primary screen, biochemical, turbidity, single point, plate reader; Protein disulfide-isomerase (Homo sapiens), P07237; 350,000 tested, 0.052% active; PDI insulin aggregation turbidity, A650, 90 min; inhibition, % at 10 µM; AID 588391, 2011;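 active = mean inhibition across replicates of 30% or more, whatever share of single replicates reach that level; inconclusive = mean inhibition below 30% while every single replicate reaches 30%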
AF4-AF9 inh – inhibitors of AF4 peptide binding to AF9, primary screen, biochemical, AlphaScreen, biotin-AF4 peptide, FLAG-AF9, single point. Protein AF-9 (Homo sapiens), P42568. inhibition, % at 10 µM. 350,000 tested, 0.47% active;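 active = every replicate reaching a set inhibition limit, whatever the replicate mean, cut at about 25% in these data; inconclusive = mean inhibition reaches that limit but some replicates miss it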
Target sequence (P42568 whole entry, looked up): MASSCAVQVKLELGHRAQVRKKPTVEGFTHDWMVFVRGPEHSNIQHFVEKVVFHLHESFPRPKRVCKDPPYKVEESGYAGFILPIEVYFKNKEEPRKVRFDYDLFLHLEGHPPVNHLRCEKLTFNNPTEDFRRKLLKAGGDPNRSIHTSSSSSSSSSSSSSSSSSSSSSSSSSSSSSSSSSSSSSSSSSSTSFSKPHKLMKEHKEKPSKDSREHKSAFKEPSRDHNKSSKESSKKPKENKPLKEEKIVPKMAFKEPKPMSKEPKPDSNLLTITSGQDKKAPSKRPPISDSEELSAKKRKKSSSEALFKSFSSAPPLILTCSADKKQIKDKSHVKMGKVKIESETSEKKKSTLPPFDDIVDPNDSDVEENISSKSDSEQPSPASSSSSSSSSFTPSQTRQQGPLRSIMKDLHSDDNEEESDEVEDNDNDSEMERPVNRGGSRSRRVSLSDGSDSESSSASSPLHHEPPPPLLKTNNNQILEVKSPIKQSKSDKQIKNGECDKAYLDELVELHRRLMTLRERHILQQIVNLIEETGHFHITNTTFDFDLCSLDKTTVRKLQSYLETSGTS
DENV2 CPE – inhibitors of DENV2 cytopathic effect, primary screen, cell-based, plate reader, single concentration. 350,000 tested, 1.7% active. DENV2-infected cells, cytopathic effect rescue. CPE inhibition, % at 9.99 µM. AID 651640, 2012; in the data active = CPE inhibition above about 20%, passing the limit was not always enough; inconclusive = no clear call, values can overlap the other calls; tested in BHK-21 cells
ERAP1 inh – human ERAP1 aminopeptidase inhibitors, primary screen, biochemical, single point, plate reader; Endoplasmic reticulum aminopeptidase 1 (Homo sapiens), Q9NZ08; recombinant ERAP1, Leu-AMC fluorescence, 60 min; inhibition, % at 10.7 µM; 340,000 tested, 0.15% active; AID 652197, 2013;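 active = mean replicate inhibition of at least 30%, or all replicates individually reaching that 30% level; inactive = mean below 30% and not every replicate reaching it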
ERp5 inh – inhibitors of ERp5-driven insulin aggregation, primary screen, biochemical, turbidity, absorbance 650 nm, single point | Protein disulfide-isomerase A6 (Homo sapiens), Q15084 | 90 min | inhibition, % at 9.99 µM | 350,000 tested, 0.05% active | AID 651711, 2012;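 active = mean replicate inhibition above about 25%, with every replicate also reaching it, limit read from the data, passing the limit was not always enough; inconclusive = only one of those two criteria met; inactive = neither criterion met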
Hits are given with their value; ! = not active in a repeat.

COCCNC(=O)C[C@@H]1CC[C@H](NC(=O)NC2CCCC2)[C@@H](CO)O1 was read as AF4-AF9 inh inactive, DENV2 CPE 22, ERAP1 inh inactive and ERp5 inh inactive.
For C[C@@H]1CN([C@H](C)CO)C(=O)c2cc(N(C)C)ccc2O[C@@H](C)CCCCO[C@H]1CN(C)C(=O)CCC(F)(F)F the results were AF4-AF9 inh inactive, DENV2 CPE inactive, ERAP1 inh inactive and ERp5 inh inactive.
For COc1ccccc1OCC(=O)NC1CCCc2ccccc21 (stereo unspecified) the results were PDI inh inactive, AF4-AF9 inh inactive, DENV2 CPE inactive, ERAP1 inh inactive and ERp5 inh inactive.
`C[C@H]1CCCCO[C@@H](CN(C)C(=O)NC2CCCCC2)[C@@H](C)CN([C@@H](C)CO)C(=O)c2cc(NS(=O)(=O)c3ccccc3)ccc2O1` gave AF4-AF9 inh inactive, DENV2 CPE 30, ERAP1 inh inactive and ERp5 inh inactive.
For Cc1noc(C)c1S(=O)(=O)Nc1cccc2c1O[C@H](CN(C)C(=O)Nc1ccc3c(c1)OCO3)[C@H](C)CN([C@@H](C)CO)C2=O the results were AF4-AF9 inh inactive, DENV2 CPE inactive, ERAP1 inh inactive and ERp5 inh inactive.
`CCCc1ccc2c(C)cccc2n1` gave AF4-AF9 inh inactive, DENV2 CPE inactive, ERAP1 inh inactive and ERp5 inh inactive.
CCCN1Cc2cccc(C(=O)Nc3ccc4c(c3)OCCO4)c2C1=O was read as AF4-AF9 inh inactive, DENV2 CPE 94, ERAP1 inh inactive and ERp5 inh inactive.
For CCCC(=O)N1CCC2(CC1)CN(Cc1cccnc1)[C@@H](CO)c1[nH]c3cc(OC)ccc3c12 the results were AF4-AF9 inh inactive, DENV2 CPE inactive, ERAP1 inh inactive and ERp5 inh inactive.
For O=C(CSCc1ccccc1)Nc1ccccc1C(=O)Nc1ccc(C(=O)O)cc1 the results were PDI inh inactive, AF4-AF9 inh inactive, DENV2 CPE 32, ERAP1 inh inactive and ERp5 inh inactive.
Screening CCCNC(=O)N1C[C@@H]2N[C@H](C1)C2c1ccc(-c2ccc(OC)cc2)cc1 (stereo partly specified) returned DENV2 CPE 32!.
Screening COc1ccc(CN(C)C[C@@H]2OCCCC[C@@H](C)Oc3ccc(NC(=O)CCC(F)(F)F)cc3C(=O)N([C@H](C)CO)C[C@H]2C)cc1 returned AF4-AF9 inh inactive, DENV2 CPE 30, ERAP1 inh inactive and ERp5 inh inactive.
For COc1ccc(CN2CCC[C@]3(N[C@H](c4ccc(C)cc4)[C@@H]4C(=O)N(Cc5ccccc5)C(=O)[C@@H]43)C2=O)cc1 the results were PDI inh inactive, AF4-AF9 inh inactive, DENV2 CPE 24.7, ERAP1 inh inactive and ERp5 inh inactive.
For CCC(=O)Nc1ccc2c(c1)OC[C@@H](C)N(C(=O)NC1CCCCC1)C[C@@H](C)[C@H](OC)CN(C)C2=O the results were AF4-AF9 inh inactive, DENV2 CPE inactive, ERAP1 inh inactive and ERp5 inh inactive.
Screening CCn1cnc2c1c(=O)n(CC(=O)NCC(F)(F)F)c(=O)n2Cc1ccccc1 returned PDI inh inactive, AF4-AF9 inh inactive, DENV2 CPE inactive, ERAP1 inh 58 and ERp5 inh inactive.
`C[C@@H]1CN([C@H](C)CO)C(=O)c2cc(NC(=O)Cc3ccccc3)ccc2O[C@@H](C)CCCCO[C@H]1CN(C)C(=O)CCC(F)(F)F` gave AF4-AF9 inh inactive, DENV2 CPE inactive, ERAP1 inh inactive and ERp5 inh inactive.
N#C[C@@H]1[C@@H](c2ccccc2C2=CCCCC2)[C@@H](CO)N1C(=O)NC1CCCC1 was read as AF4-AF9 inh inactive, DENV2 CPE inactive, ERAP1 inh inactive and ERp5 inh inactive.
CN(C)CC(=O)N1CC2(C1)[C@@H](c1ccccc1)[C@H](CO)N2C(=O)C1CC1 was read as DENV2 CPE inactive, ERAP1 inh inactive and ERp5 inh inactive.
Screening COc1ccc(NC(=O)Nc2ccc3c(c2)C(=O)N([C@@H](C)CO)C[C@@H](C)[C@H](CN(C)C(=O)C2CCCCC2)OCCCC[C@@H](C)O3)cc1 returned AF4-AF9 inh inactive, DENV2 CPE 22, ERAP1 inh inactive and ERp5 inh inactive.
Screening OCC(CCc1c[nH]c2ccccc12)c1c[nH]c2ccccc12 (stereo unspecified) returned AF4-AF9 inh 41, DENV2 CPE inactive, ERAP1 inh inactive and ERp5 inh inactive.
Screening O=C(OCCC12CC3CC(CC(C3)C1)C2)c1ccc(NCc2cc(O)ccc2O)cc1 returned PDI inh inactive, AF4-AF9 inh 28, DENV2 CPE inactive, ERAP1 inh inactive and ERp5 inh inactive.
COc1ccc(C(=O)CCC(=O)NCc2cc(OC)cc(OC)c2)cc1 was read as PDI inh inactive, AF4-AF9 inh inactive, DENV2 CPE 35, ERAP1 inh inactive and ERp5 inh inactive.
Screening COc1ccc(NC(=O)N(C)C[C@@H]2Oc3c(NC(=O)Nc4ccc(F)cc4)cccc3C(=O)N([C@@H](C)CO)C[C@H]2C)cc1 returned AF4-AF9 inh inactive, DENV2 CPE 34, ERAP1 inh inactive and ERp5 inh inactive.
Screening CN1C(=O)c2cc(NC(=O)c3ccc(C#N)cc3)ccc2OC[C@H]2O[C@@H](CC(=O)NC3Cc4ccccc4C3)CC[C@@H]21 returned AF4-AF9 inh inactive, DENV2 CPE 75.4, ERAP1 inh inactive and ERp5 inh inactive.
Screening C[C@@H]1CN([C@@H](C)CO)S(=O)(=O)c2ccc(Br)cc2O[C@H]1CN(C)C(=O)c1cnccn1 returned AF4-AF9 inh inactive, DENV2 CPE inactive, ERAP1 inh inactive and ERp5 inh inactive.
Screening COc1ccc(C(CNS(=O)(=O)c2ccc(NC(C)=O)c(OC)c2)N2CCCC2)cc1 (stereo unspecified) returned PDI inh inactive, AF4-AF9 inh inactive, DENV2 CPE 36, ERAP1 inh inactive and ERp5 inh inactive.
O=C1COCCOCCOCCOCC(=O)NCCN1 was read as PDI inh inactive, AF4-AF9 inh inactive, DENV2 CPE 26.3, ERAP1 inh inactive and ERp5 inh inactive.
For Cc1noc(C)c1NC(=O)Nc1ccc2c(c1)C(=O)N([C@H](C)CO)C[C@H](C)[C@H](CN(C)S(=O)(=O)c1cn(C)cn1)OCCCC[C@H](C)O2 the results were AF4-AF9 inh inactive, DENV2 CPE inactive, ERAP1 inh inactive and ERp5 inh inactive.
`O=C(C1CCCCC1)N1CCC2CC1c1cc(N3CCCCC3)ccc12` (stereo unspecified) gave PDI inh inactive, AF4-AF9 inh inactive, DENV2 CPE inactive, ERAP1 inh inactive and ERp5 inh inactive.
Screening C[C@@H]1CN([C@@H](C)CO)C(=O)Cc2cc(NS(=O)(=O)c3cccs3)ccc2O[C@H]1CN(C)C(=O)Nc1ccc(F)cc1 returned AF4-AF9 inh inactive, DENV2 CPE inactive, ERAP1 inh inactive and ERp5 inh inactive.
For CCN1CCCC(NC(=O)c2scc3c2CCCC3)C1 (stereo unspecified) the results were PDI inh inactive, AF4-AF9 inh 47.1, DENV2 CPE inactive, ERAP1 inh inactive and ERp5 inh inconclusive.

Compound activity: PubChem, Broad Institute
